Source: PubChem
AmpC inh no detg: qHTS Inhibitors of AmpC Beta-Lactamase (assay without detergent) | AmpC nitrocefin hydrolysis, absorbance 480 nm, 0.0001% Triton | P00811 | Potency, µM (doses to about 57.1 µM), for the others: top-dose activity change, negative = inhibition, most hits filed as inhibitors | hit rate 0.52% among 330,000;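 also: plate controls were no compound for no effect and no enzyme for full effect; nearly all actives have a fitted effect of over 20% in size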
Target sequence (P00811 whole entry, looked up): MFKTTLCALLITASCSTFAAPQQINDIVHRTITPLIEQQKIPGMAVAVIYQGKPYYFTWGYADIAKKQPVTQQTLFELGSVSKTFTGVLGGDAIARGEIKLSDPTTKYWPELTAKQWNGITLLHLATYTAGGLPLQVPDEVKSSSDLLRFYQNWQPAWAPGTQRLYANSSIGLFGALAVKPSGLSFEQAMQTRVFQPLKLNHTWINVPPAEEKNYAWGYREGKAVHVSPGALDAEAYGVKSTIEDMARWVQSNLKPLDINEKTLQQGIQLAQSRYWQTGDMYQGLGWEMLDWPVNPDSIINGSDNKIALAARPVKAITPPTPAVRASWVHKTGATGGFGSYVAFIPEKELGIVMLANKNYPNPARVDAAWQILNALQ
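AmpC (5.3 nM in the dispensed reagent) in 20 mM phosphate pH 7.0 with 0.01% (detergent screen) or 0.0001% Triton X-100 was preincubated with compounds for 15 min at room temperature. Nitrocefin was then added from an 800 uM solution, and hydrolysis was followed at 480 nm.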
AmpC detergent: qHTS Inhibitors of AmpC Beta-Lactamase (assay with detergent). AID 485294, 2010. Potency, µM (highest dose often 114 µM), for inactives: at the highest dose activity change, negative = inhibition, usual class: inhibitors. AmpC hydrolysis of nitrocefin, absorbance 480 nm, 0.01% Triton. hit rate 0.041% among 370,000. P00811;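 also: 0% = no-compound wells and -100% = no-enzyme wells; nearly all actives have a fitted effect of over 25% in size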
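20 mM phosphate pH 7.0 + 0.01% (detergent screen) or 0.0001% Triton X-100; 5.3 nM AmpC reagent; cpd preinc 15 min RT; nitrocefin (800 uM stock) to start; A480 q20 s × 4 min; Activity was normalised to no-enzyme and no-compound control wells.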
Sm TGR block: qHTS Assay for the Inhibitors of Schistosoma Mansoni Peroxiredoxins; hit rate 3% among 360,000; Schistosoma mansoni thioredoxin glutathione reductase (TGR), Q962Y6; purified TGR, DTNB reduction, TNB absorbance 405 nm; Potency, µM (top dose mostly 114 µM), inactives show top-dose activity change, negative = inhibition, most hits filed as inhibitors; also: nearly all actives have a fitted effect of over 60% in size
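Kinetic colorimetric format: TGR-catalysed, NADPH-driven DTNB reduction monitored via TNB absorbance. Enzyme dispensed at 20 nM; compound exposure 15 min at room temperature before reaction start.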
* hit, by the source's call. Compounds with a hit are over-represented: about 3.3% of the library has one in this group of screens. Calls follow the shape of the dose curve; as a rule, active = well fitted curve in the direction sought with a large enough effect; inconclusive = small, poorly fitted or top-dose-only effect, or another doubt; inactive = no such curve, though single readings can be large; an effect the other way counts as inactive or inconclusive. Unless noted, % is scaled to controls: 0 for no effect and ±100 for the full control effect; potency is read from the fitted curve at half-maximal effect.

Cc1cc(C)c2c(=O)cc(C(=O)Nc3ccc(C)c(Cl)c3)oc2c1 was read as AmpC detergent 4% and Sm TGR block -3%.
For Cc1ccc(C)c(NC(=O)CN(C)C(=O)c2ccc3[nH]c4c(c3c2)CC(C)CC4)c1 (stereo not drawn) the results were AmpC inh no detg 61%, AmpC detergent -5% and Sm TGR block -16%.
Cc1ccc2[nH]c3c(c2c1)CN(C(=O)CN1CCCc2ccccc21)CC3 was read as AmpC inh no detg 22%, AmpC detergent inconclusive and Sm TGR block 32µM*.
CCO[C@@H]1OC(C(=O)NCc2ccccc2)=C[C@H](c2ccc3c(c2)OCO3)[C@H]1CCCO was read as AmpC inh no detg 65%, AmpC detergent 10% and Sm TGR block -1%.
Screening NC(=O)c1ccccc1NC(=O)/C=C/C(=O)O returned AmpC inh no detg -6%, AmpC detergent -1% and Sm TGR block 3%.
Screening CCN1CCOC(=O)C1CC(=O)Nc1ccc(C(C)=O)cc1 (stereo not drawn) returned AmpC detergent 0% and Sm TGR block 22µM*.
Screening O=C(CN1CCN(Cc2ccccc2)CC1)Nc1ccc(Cl)cn1 returned AmpC inh no detg 15%, AmpC detergent 0% and Sm TGR block -33%.
Cc1nc(COC(=O)c2ccc(CO)cc2)cs1 was read as AmpC inh no detg -2%, AmpC detergent -12% and Sm TGR block 4%.
`Cc1ccccc1OCC(=O)N/N=C/c1sc(=O)n(Cc2cccc(C(=O)O)c2)c1Cl` gave AmpC inh no detg inconclusive, AmpC detergent -4% and Sm TGR block inconclusive.
Cc1ccc2oc(=O)c(-c3nc(-c4cccs4)no3)cc2c1 was read as AmpC detergent 15% and Sm TGR block 6%.
For Cc1ccc(C(=O)N[C@@H](C)CN2C3=NC[C@@H](Cc4ccccc4)N3C[C@H]2Cc2ccc(O)cc2)cc1Br the results were AmpC inh no detg -1%, AmpC detergent 6% and Sm TGR block 50µM*.
`CCN(CC)CCCNc1cc(-c2ccccc2)nc(C)n1` gave AmpC detergent 9% and Sm TGR block 6%.
For Cc1cccc(-c2nc(CSc3nncn4c3cc3oc(C)cc34)c(C)o2)c1 the results were AmpC detergent -1% and Sm TGR block 5%.
`CC1(C)CC(=O)C(N=Nc2ccc(C(F)(F)F)cc2[N+](=O)[O-])=C(O)C1` gave AmpC inh no detg 23%, AmpC detergent -5% and Sm TGR block 4µM*.
For COc1ccccc1NC(=O)CSc1nnc(-c2ccccn2)n1Cc1ccco1 the results were AmpC inh no detg 21%, AmpC detergent inconclusive and Sm TGR block 40µM*.
Screening CCN1CCN(Cc2c(O)ccc3c2O/C(=C\C=C\c2ccccc2)C3=O)CC1 returned AmpC inh no detg 169%, AmpC detergent inconclusive and Sm TGR block 35µM*.
For CC1(C)OC(=O)C(=Cc2ccc(-c3ccc(Cl)c(C(=O)O)c3)o2)C(=O)O1 the results were AmpC inh no detg -19%, AmpC detergent inconclusive and Sm TGR block -6%.
Screening COc1ccc(C(C)=O)cc1CN1C(=O)NC2(CCCCCCC2)C1=O returned AmpC inh no detg 1%, AmpC detergent 3% and Sm TGR block -3%.
COc1cc(Nc2nc(-c3ccccc3)c3cc(C)ccc3n2)cc(OC)c1OC was read as AmpC inh no detg 20%, AmpC detergent inconclusive and Sm TGR block 40µM*.
`COc1ccc(C2C=C(c3ccc(F)cc3)Nc3nc(-c4ccc(Cl)cc4)nn32)cc1` (stereo not drawn) gave AmpC detergent 8% and Sm TGR block 1%.
For Cc1ccc(NC(=S)Nc2cccnc2)c(S(=O)(=O)N2CCCCC2)c1 the results were AmpC inh no detg 14µM*, AmpC detergent -14% and Sm TGR block 14µM*.
For FC(F)(F)c1ccc(Cl)c(-n2c(-c3cc(-c4ccco4)[nH]n3)n[nH]c2=S)c1 the results were AmpC inh no detg 4µM*, AmpC detergent 3% and Sm TGR block -34%.
CCOC(=O)c1c(S(=O)(=O)N2CCC(C(=O)Nc3ncccc3C)CC2)c(C)n(C)c1C was read as AmpC detergent 1% and Sm TGR block -7%.
For CN(C(=O)c1cc2c(=O)oc3ccccc3c2s1)c1ccc(F)cc1 the results were AmpC detergent inconclusive and Sm TGR block -5%.
Screening Cc1cccc(-c2noc(CN(C(=O)COc3ccc(Br)cc3C)C(C)C)n2)c1 returned AmpC detergent -4% and Sm TGR block -2%.
Screening Cc1ccc(/C=C/c2onc(C)c2S(=O)(=O)N2CCC(C(=O)Nc3cccc(C#N)c3)CC2)cc1 returned AmpC detergent 1% and Sm TGR block -1%.
`CCOC(=O)C(=CNc1ccc(Cl)cn1)C(=O)OCC` gave AmpC inh no detg 21%, AmpC detergent inconclusive and Sm TGR block 5%.
For CCc1ccc(NC(=O)CN2C(=O)C3(SCC(=O)N3c3ccccc3)c3ccccc32)cc1 (stereo not drawn) the results were AmpC detergent 1% and Sm TGR block 1%.
CCOc1ccc(C2Nc3ccccc3-c3nnc(SCc4ccccc4)nc3O2)cc1OC (stereo not drawn) was read as AmpC detergent 3% and Sm TGR block -7%.
`COc1ccc(S(=O)(=O)n2nc(OC(=O)c3ccc(C)cc3)cc2N)cc1` gave AmpC inh no detg -57%, AmpC detergent -12% and Sm TGR block -26%.
Screening CSc1nc(SCCN(C)C)c2c3c(sc2n1)COC(C)(C)C3 returned AmpC inh no detg 53%, AmpC detergent 2% and Sm TGR block 31%.
Screening Cc1ccc(C(=O)N(Cc2ccc(N(C)C)cc2)Cc2ccco2)cc1 returned AmpC detergent 19% and Sm TGR block 4%.
COC(C(=O)N/N=C(\C)c1ccc(O)cc1)c1ccccc1 (stereo not drawn) was read as AmpC inh no detg -12%, AmpC detergent inconclusive and Sm TGR block 2%.
For CCc1c(C(=O)N/N=C/c2cn[nH]c2-c2ccc(F)cc2)csc1C the results were AmpC inh no detg 16µM*, AmpC detergent inconclusive and Sm TGR block -3%.
For CCN(CC)S(=O)(=O)c1ccc2c(c1)NC(=O)C1CCCN21 (stereo not drawn) the results were AmpC inh no detg -44%, AmpC detergent inconclusive and Sm TGR block inconclusive.
Screening CC(C)Oc1ccc(CNC(=O)c2sc3ncccc3c2-n2cccc2)cc1 returned AmpC detergent 15% and Sm TGR block 1%.
`O=C1CC(N2CCN(c3ccc(F)cc3)CC2)C(=O)N1c1ccc(F)cc1` (stereo not drawn) gave AmpC inh no detg 3%, AmpC detergent -10% and Sm TGR block -13%.
For CC1=CC(c2ccc(Cl)cc2)n2nc(NC(=O)c3ccccc3)nc2N1 (stereo not drawn) the results were AmpC inh no detg -7%, AmpC detergent 4% and Sm TGR block 45µM*.
Screening CCOC(=O)/C=C(\C)Sc1cc(O)c2ccccc2c1O returned AmpC inh no detg -54%, AmpC detergent -8% and Sm TGR block 0.79µM*.
Cc1ccc2c(CC(=O)N3CCN(c4cccc(Cl)c4)CC3)coc2c1 was read as AmpC detergent 15% and Sm TGR block 1%.
Screening O=C1CCC(=O)N1CCC(c1ccc(F)cc1)c1ccco1 (stereo not drawn) returned AmpC inh no detg 30%, AmpC detergent 2% and Sm TGR block 45µM*.
